This is a sample that favours compounds with a hit; in the whole collection about 3.5% have one here.
MITF inh – inhibitors of human MITF; O75030; AlphaScreen MITF homodimerization, bead proximity signal; inhibition, % at 2.6 µM; 0.91% of 650,000 active; in the data active = inhibition above about 50%;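 note: 0% = vehicle wells with protein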
Target sequence (O75030 whole entry, looked up): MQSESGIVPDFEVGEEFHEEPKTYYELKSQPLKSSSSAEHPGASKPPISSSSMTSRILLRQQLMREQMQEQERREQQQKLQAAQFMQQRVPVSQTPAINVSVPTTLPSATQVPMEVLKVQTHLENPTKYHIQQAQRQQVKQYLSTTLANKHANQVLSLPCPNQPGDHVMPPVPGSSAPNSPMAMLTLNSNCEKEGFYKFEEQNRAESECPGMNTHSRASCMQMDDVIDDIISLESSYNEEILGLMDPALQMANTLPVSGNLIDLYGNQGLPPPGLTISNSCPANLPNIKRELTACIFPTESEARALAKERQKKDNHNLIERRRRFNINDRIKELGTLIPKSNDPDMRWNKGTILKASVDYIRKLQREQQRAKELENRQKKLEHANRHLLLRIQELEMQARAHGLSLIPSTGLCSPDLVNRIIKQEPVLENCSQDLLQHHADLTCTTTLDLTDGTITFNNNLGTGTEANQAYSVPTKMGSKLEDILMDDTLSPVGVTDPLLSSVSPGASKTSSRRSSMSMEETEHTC
GPR151 ag – human GPR151 activation | Q8TDV0 | PathHunter beta-arrestin GPR151 cells, luminescence | activation, % at 11.2 µM | 1% of 650,000 active; in the data active = activation above about 4.9%;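 note: 0% = median of compound wells and 100% = cells with positive control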
TEAD-YAP inh – TEAD-YAP interaction inhibition. HEK-TIYL cells, TEAD-Gal4/YAP UAS-luciferase luminescence. inhibition, % at 9.12 µM. 1.4% of 640,000 active. AID 1259422; in the data active = inhibition above about 32%;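 note: 0% = median of test compound wells and 100% = reference inhibitor wells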
FBW7 act – activators of human E3 ligase FBW7 | Q969H0 | AlphaScreen FBW7–phospho-cyclin E peptide binding, activator screen | normalized activity (activation), % at 26.1 µM | 0.13% of 650,000 active; in the data active = normalized activity above about 1.9%;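 note: purified mutant Fbw7 with reduced substrate affinity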
GPR151 conf act – confirmation of human GPR151 activators. 6,700 tested, under 10 active. shares compounds with GPR151 ag. activation, % at 11.2 µM. GPR151 PathHunter beta-arrestin cells, luminescence, 90 min; % of EA-reagent control over plate median;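 active = mean percent activation across replicates above the confirmation screen cutoff of 4.91%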
GPR119 ag – counter-screen for GPR151 activators: effect on human GPR119. shares compounds with GPR151 ag. GPR119 PathHunter beta-arrestin cells, luminescence, 90 min; 0 = compound-well median, 100 = enzyme-acceptor control. activation, % at 11.2 µM. 0.3% of 6,700 active;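 active = mean percent activation in the counterscreen above 29.09%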;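 note: counterscreen on off-target GPR119 to flag nonselective hits from the GPR151 activator screen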
* = called active by the depositor; x = no result given; ! = a repeat was not active.

SMILES	MITF inh	GPR151 ag	TEAD-YAP inh	FBW7 act	GPR151 conf act	GPR119 ag
CC1=C(C(=O)OCc2ccc3c(c2)OCO3)C(c2cc3c(cc2Br)OCO3)NC(=O)N1 (stereo not drawn)	-9	1	1	0	x	x
CCCCC(=O)Nc1cccc(NC(=O)COc2ccc([N+](=O)[O-])cc2)c1	9	11*	1	0	-1	7
C=CCn1c(SCC(=O)Nc2sc3c(c2C(=O)OCC)CCCCC3)nc2sc(-c3ccccc3)cc2c1=O	-4	6.3*	-3	0	1	18
CCc1cc(N2CCN(C)CC2)n2nc3nc(C)cc(C)c3c2n1	-4	7.2*	-12	0	1	11
O=C(CSc1nc2ccccc2[nH]1)Nc1ccccn1	7	0	13	0	x	x
COc1ccc(OC)c(N2CC(O)(c3ccc(OC)c(OC)c3)[N+]3=C2SCCC3)c1 (stereo not drawn)	-6	5.4*	0	0	0	-11
O=C(Nc1ccc([N+](=O)[O-])cc1Cl)c1cc2ncc(Br)cn2n1	6	-1	-4	0	x	x
Cc1ccc(C(=O)N/C(=C/c2ccco2)C(=O)Nc2ccc(C)cc2C)cc1	25	5.1*	-5	0	-1	-10
Cn1ccnc1CN1CCC(Oc2ccc(C(=O)NCc3ccncc3)cc2)CC1	-8	5.2*	6	0	0	1
Cc1cccc(-c2cc(C(=O)NCCC3=CCCCC3)c3ccccc3n2)c1	-10	-1	9	0	x	x
O=C(CCCCCNC(=O)c1ccccc1)N/N=C/c1ccccc1O	13	9.6*	10	0	1	11
COc1ccc(C(=O)Cn2c(N(C)C)nc3c2c(=O)n(C)c(=O)n3C)cc1	7	5.4*	2	0	0	-2
O=C(Cn1cc2c(n1)CCCCC2)N1CCc2ccccc21	3	5.4*	-4	0	-1	-2
COc1cccc(-n2cc(C(=O)Nc3ccc(C(C)=O)cc3)c3ccccc3c2=O)c1	-9	-1	17	0	x	x
Cc1cc(N(C)C)nc(NCCNC(=O)/C=C/c2ccccc2)n1	13	5.7*	19	0	0	-7
CCSc1nc2sccn2c(=O)c1C(=O)NCc1ncc(C(F)(F)F)cc1Cl	20	0	11	0	x	x
COc1cc(CN2CCN(C(=O)c3cccc(OC)c3OC)CC2)cc(OC)c1O	39	0	1	0	x	x
C=CCNC(=O)c1noc2c1CC(C(C)(C)C)CC2 (stereo not drawn)	10	0	-3	0	x	x
N#CC1=C(N)N(c2cc(C(F)(F)F)ccc2Cl)C2=C(C(=O)CCC2)C1c1ccc(Br)cc1 (stereo not drawn)	-9	-2	-14	0	x	x
O=C(O)Cc1ccc(NC(=O)c2ccccc2-c2ccccc2C(=O)O)cc1	7	6.6*	7	0	-1	-11
COc1cc(CNC2CCN(Cc3ccccc3)CC2)cc(OC)c1	6	0	10	0	x	x
Cc1cccc(NCC(=O)N/N=C/c2ccccc2O)c1	10	7.2*	1	0	2	4
COc1ccc(-c2cc(C(F)(F)F)n3ncc(C(=O)Nc4ccc(Cl)cc4Cl)c3n2)cc1OC	15	5.4*	-3	0	-1	-17
COc1cccc(-n2c(CCN3C(=O)c4ccccc4C3=O)nc3ccccc3c2=O)c1	4	5.4*	-3	0	0	9
CC(C(=O)O)N1C(=O)/C(=C/C=C/c2ccccc2)SC1=S (stereo not drawn)	1	7.4*	-7	0	1	17
SMILES	MITF inh	GPR151 ag	TEAD-YAP inh	FBW7 act	GPR151 conf act	GPR119 ag
O=C(Cn1nnc(-c2ccccc2)n1)N/N=C/c1ccc(Br)cc1	-6	0	-3	0	x	x
COc1cccc(C2=Nn3c(nnc3-c3ccccc3O)SC2)c1	-8	-1	-1	1	x	x
COc1ccc(/C=C(/NC(=O)c2ccc(C)cc2)C(=O)O)c(OC)c1	-2	5.3*	-3	0	1	13
COC(=O)c1ccc(NC(=O)CCS(=O)(=O)c2ccc(OC)cc2)cc1	-3	5.0*	-5	0	0	-1
COC(=O)C(C(F)(F)F)C(F)(F)Sc1cc2c(cc1O)OCO2 (stereo not drawn)	-1	1	-5	0	x	x
O=C(CN1CCN(Cc2ccccc2)CC1)NCC1COc2ccccc2O1 (stereo not drawn)	-8	9.2*	4	0	0	-8
CCOC(=O)c1c(NC(=O)COc2ccc3c(C)cc(=O)oc3c2)sc2c1CCC(C)C2 (stereo not drawn)	-5	5.4*	3	0	0	10
C(=N\n1cnnc1)/c1ccc2c(c1)OCCO2	14	12*	-8	0	0	-6
CCN(Cc1ccncc1)Cc1ccc(C(=O)NCc2ccccc2Cl)c(=O)[nH]1	3	1	2	0	x	x
COc1ccc(Cc2nc(SCC(=O)Nc3cccc(C(=O)OC(C)C)c3)n[nH]2)cc1	9	5.8*	-2	0	0	1
CCCC(c1nnnn1Cc1ccco1)N1CCN(C(=O)c2ccco2)CC1 (stereo not drawn)	-5	-1	-3	0	x	x
O=C(CSc1nc2[nH]ncc2c(=O)n1-c1ccccc1)Nc1ccc(Br)cc1	-5	0	17	0	x	x
COCCNCc1nc2c(c(=O)n(C)c(=O)n2C)n1Cc1ccccc1Cl	-4	5.1*	-4	0	0	15
COc1cccc(CC(=O)N2CCc3nc(-c4ccccc4)c4c(c3C2)CO[C@@H](C)C4)c1	2	6.8*	x	0	0	-5
CSc1nnc(NC(=O)c2ccccc2[N+](=O)[O-])s1	1	-1	-18	0	x	x
O=C(NCCc1nc(-c2ccncc2)n[nH]1)C1(c2ccccc2)CCCC1	4	5.9*	5	0	0	6
O=C(CN1C(=O)C2(SCC(=O)N2c2ccc(F)c(F)c2)c2ccccc21)NCCc1ccccc1 (stereo not drawn)	7	5.4*	-1	0	0	-7
Cc1cc(N2CCN(c3ncccn3)CC2)nc2ccc(NC(=O)Cc3cccs3)cc12	-7	5.1*	13	0	1	-8
COc1ccc(-n2c(C)c([N+](=O)[O-])c3ccc(OC(C)=O)c(COC(C)=O)c32)cc1	3	-1	8	0	x	x
COc1ccc2nccnc2c1[N+](=O)[O-]	-6	13*	-3	0	1	-4
O=C(NC1CC1)c1nc2c(nnn2Cc2cccc(Cl)c2)c(=O)[nH]1	10	1	10	0	x	x
CCCCCCc1nnc(NC(=O)c2ccc([N+](=O)[O-])c(Cl)c2)s1	6	-1	6	1	x	x
